# The campaign covered roughly 150,000 compounds. About 6,500 (4.3%) were called active. About 12% were inconclusive and are not listed. Calls come from the whole dose curve; as a rule, active = well fitted inhibition curve with a large enough effect (not every such curve was filed as active); inconclusive = small, poorly fitted or top-dose-only effect, or another doubt; inactive = no such curve, though single readings can be large or run the other way. Many of the other results were omitted from the sample, so actives are more common in it than they were.
# Biological target: 15-hydroxyprostaglandin dehydrogenase [NAD(+)] (Homo sapiens) (UniProt P15428)
# Assay: qHTS Assay for Inhibitors of HPGD (15-Hydroxyprostaglandin Dehydrogenase)
# Conditions: purified HPGD, NADH fluorescence kinetic, PGE2 substrate; activity change, negative = inhibition: active compounds read low
# Summary of the method: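 20 nM HPGD preincubated 15 min at room temperature with compound in 50 mM Tris-HCl pH 8, 0.01% Tween 20. Started with 1 mM NAD+ and 30 uM prostaglandin E2; NADH fluorescence (360/450 nm) read 5 times over 30-s intervals, last minus first.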
# % is set by controls: 0 for no effect and ±100 for the full control effect; potency is the fitted concentration of half-maximal effect.
# 15-hydroxyprostaglandin dehydrogenase [NAD(+)] (Homo sapiens), sequence (P15428 whole entry, looked up): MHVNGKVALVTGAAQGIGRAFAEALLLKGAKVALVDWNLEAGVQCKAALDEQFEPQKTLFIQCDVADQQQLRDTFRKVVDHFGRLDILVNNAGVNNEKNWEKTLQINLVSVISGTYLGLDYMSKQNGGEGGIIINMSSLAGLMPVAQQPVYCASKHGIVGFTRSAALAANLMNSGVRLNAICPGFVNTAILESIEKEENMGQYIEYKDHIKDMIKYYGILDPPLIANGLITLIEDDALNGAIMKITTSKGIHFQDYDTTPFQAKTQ
Compound,"activity change, negative = inhibition",Potency
CCNc1nc(-c2cc3ccccc3o2)cs1,-4.63% (inactive),–
COc1ccc(C(=O)c2c(C)oc3cc([N+](=O)[O-])c(O)c([N+](=O)[O-])c23)cc1,–,14.1 µM (active)
c1nc(COc2nsnc2N2CCOCC2)cs1,–,31.6 µM (active)
CCCCC/C=C\C/C=C\CCCCCCCCCC(N)=O,-6.01% (inactive),–
COc1ccc(C(=O)n2nc(-c3ccc(Cl)cc3)nc2N)cc1OC,-16.8% (inactive),–
N#Cc1c(NC(=O)c2ccc(N3CCOCC3)c([N+](=O)[O-])c2)sc2c1CCCC2,-10.9% (inactive),–
Cc1cc(C(=O)N/N=C/c2ccc(O)c([N+](=O)[O-])c2)c(C)n1-c1ccc(F)cc1,-20.1% (inactive),–
O=C(CNS(=O)(=O)c1ccccc1)NCC(=O)OCc1ccccc1F,0.393% (inactive),–
COc1cc(OC)nc(N/N=C(\c2ccccc2)c2ccncc2)n1,-10.6% (inactive),–
COc1ccccc1-c1nnc(NC(=O)c2cccc(N3C(=O)CCC3=O)c2)o1,-9.42% (inactive),–
O=C(CSc1nnc(-c2ccncc2)o1)NCc1ccc(Cl)cc1,-1.7% (inactive),–
Cc1ccc(C(=O)OCC(=O)NCc2ccc3c(c2)OCO3)s1,-10.3% (inactive),–
Cc1noc(C)c1S(=O)(=O)N1CCCC(C(=O)Nc2nccs2)C1 (centres undefined),–,35.5 µM (active)
O=c1[nH]nc(CSCc2ccccc2Cl)[nH]1,-4.38% (inactive),–
CC(Oc1ccc(Cl)cc1Cl)C(=O)/C=C/N(C)C (centres undefined),–,22.4 µM (active)
O=C(O)C1CCN(c2ncnc3ccc(-c4ccccc4C(F)(F)F)cc23)CC1,–,1.26 µM (active)
CCOC(=O)CN(Cc1ccc(OC)c(OC)c1)S(=O)(=O)c1ccc(OC)cc1,1.91% (inactive),–
N#CC1=C(SCc2ccccc2)NC(=O)C(C#N)C12CCCC2 (centres undefined),–,17.8 µM (active)
CCOc1cc(/C=N/NC(=O)OC)ccc1OCCSc1ccc(Cl)cc1,-11.7% (inactive),–
S=C(Nc1cccc(Cl)c1)Nc1ccc2cn[nH]c2c1,-14.3% (inactive),–
CCN(C(=O)CSc1ncn[nH]1)c1cccc2ccccc12,-11.5% (inactive),–
O=C(Nn1c(SCc2ccc([N+](=O)[O-])cc2)nc2ccccc2c1=O)c1ccc(F)cc1,-26.2% (inactive),–
Oc1cc2c(cc1O)CN(C(=S)NCCc1ccc(Cl)cc1)CCC2,–,14.1 µM (active)
COc1cccc(NC(=S)NCCCN2CCOCC2)c1,-6.46% (inactive),–

Compound,"activity change, negative = inhibition",Potency
COc1ccc(C2C(C#N)=C(/N=C/N3CCOCC3)OC3=C2C(=O)CC(C)(C)C3)cc1OC (centres undefined),-16.4% (inactive),–
COc1ccc(Cl)cc1-n1c(C)cc(C(=O)OCC(=O)N2CC(=O)Nc3ccccc32)c1C,-10% (inactive),–
Cc1ccc(C(=O)c2c(NC(=O)c3ccccc3)sc(C)c2C)cc1,–,14.1 µM (active)
COc1ccc(CNC(=O)C2CCC(CNc3c(N4CCOCC4)c(=O)c3=O)CC2)cc1 (centres undefined),-17.3% (inactive),–
CC(Oc1ccccc1F)C(=O)NN (centres undefined),-6.91% (inactive),–
CC1(C)CCc2nc(SCc3ccccc3)c(C#N)cc2C1,-11% (inactive),–
CC(OC(=O)c1ccccc1N1C(=O)C2C3CCC(C3)C2C1=O)C(=O)c1ccccc1 (centres undefined),-11.4% (inactive),–
CCCCN(CC)C(=O)c1ccc2c(c1)OCO2,–,12.6 µM (active)
COC(=O)C1=C(C(=O)OC)[C@@H]2Nc3ccccc3[C@@]23C[C@@H](C(=O)OC)N(S(=O)(=O)c2ccc([N+](=O)[O-])cc2)C3=N1,-10.9% (inactive),–
FC(F)(F)Oc1ccc(NC(=S)NCc2ccccc2)cc1,-11.2% (inactive),–
CC1CCCN(CCOCCOc2ccccc2-c2ccccc2)C1 (centres undefined),-3.59% (inactive),–
CC(C)CCNC(=O)c1cccnc1Sc1ccccc1,-7.91% (inactive),–
Cc1cc(C(=O)OCC(=O)Nc2nnc(C(C)C)s2)c2ccccc2n1,-10.9% (inactive),–
Cc1ccc(SCCC(=O)OCC(=O)Nc2ncc(Cl)cc2Cl)cc1,-8.54% (inactive),–
CC(C)CNC(=O)c1cc(-c2ccc(Br)cc2)on1,-23.1% (inactive),–
CCCCn1c(O)c(N=NC(=O)Cn2c(C(F)(F)F)nc3ccccc32)c2ccccc21,-5.51% (inactive),–
O=C(NC(=S)Nc1cc(C(F)(F)F)ccc1N1CCOCC1)c1ccc(-c2cccc(Cl)c2)o1,-5.6% (inactive),–
COc1ccc(-n2nnnc2-c2nc3ccccc3s2)cc1,-14.9% (inactive),–
O=C(CSc1nnc(SCc2ccc(Cl)cc2)s1)N/N=C/c1ccccc1Cl,-3.98% (inactive),–
COc1ccc(-c2csc(NC(=O)COC(=O)c3ccc(Br)o3)n2)cc1,-1.93% (inactive),–
COc1ccc(N2C(=O)C(O)C2c2ccc(C)cc2)cc1 (centres undefined),-14.1% (inactive),–
CCC(C)NC(=O)c1ccc(N2CCC3(CC2)OCCO3)c([N+](=O)[O-])c1 (centres undefined),–,39.8 µM (active)
C=CCNCCCCOc1ccccc1,-5.77% (inactive),–
COc1cc(/C=N/O)ccc1OCc1ccc([N+](=O)[O-])cc1,-3.26% (inactive),–

Compound,"activity change, negative = inhibition",Potency
O=C(COC(=O)c1ccc(Cl)nc1)NCc1ccc2c(c1)OCO2,-9.81% (inactive),–
N#C/C(=C/c1cccc([N+](=O)[O-])c1)c1nnc2n1CCCCC2,–,20 µM (active)
O=C(COC(=O)Cn1cnc2ccccc2c1=O)NCC12CC3CC(CC(C3)C1)C2,-2.81% (inactive),–
Cc1ccc(NC(=S)NCc2ccccc2Cl)c(C)c1,-27.2% (inactive),–
Cc1cccc(Cn2c(SCCO)nc3c2c(=O)n(C)c(=O)n3C)c1,-7.66% (inactive),–
COc1ccc(O)c(C(=O)c2cnc3onc(C(C)C)c3c2)c1,-14.6% (inactive),–
O=C(Nc1ccccc1C(=O)NCCCn1ccnc1)c1ccc(Cl)cc1Cl,-7.71% (inactive),–
Cc1cc(C(C)(C)C)cc(C)c1N,2.4% (inactive),–
CC(=O)[C@H](C(c1ccccc1)N1CCOCC1)N1CCOCC1 (some centres undefined),-6.44% (inactive),–
Cc1onc(-c2c(Cl)cccc2Cl)c1C(=O)c1c[nH]c(C(=O)NC2CC2)c1,-1.05% (inactive),–
CC1CN(C(=O)c2ccc3c(c2)OCO3)OC(c2ccccc2)O1 (centres undefined),-4.25% (inactive),–
CCOc1ccccc1/C=c1\sc2nc(-c3ccco3)nn2c1=O,–,17.8 µM (active)
S=c1[nH]nc(-c2cccnc2)n1/N=C/C(Cl)=C\c1ccccc1,–,1.58 µM (active)
CN(C)C(=O)c1ccc2c(c1)C1C3CCC(C3)C1C(c1ccccc1)N2 (centres undefined),-9.73% (inactive),–
CCOC(=O)c1sc(=S)n(-c2cccc(OC)c2)c1N,–,28.2 µM (active)
COc1ccccc1N1CCN(C(=O)c2cc(-c3ccc(Br)cc3)on2)CC1,-29.1% (inactive),–
Brc1cccc(-c2nnc3n2CCC3)c1,-11.6% (inactive),–
COC(=O)C1=NNC2(c3ccc(C)cc3)C(=O)N(c3cccc(C)c3C)C(=O)C12 (centres undefined),-7.55% (inactive),–
Nc1nc(SCC(=O)NCCN2CCOCC2)nc2sc3c(c12)CCC3,-10.4% (inactive),–
Cc1ccc2[nH]c(C(=O)O)c(NC(=O)c3ccccc3[N+](=O)[O-])c2c1,-8.36% (inactive),–
CSC(=S)N/N=C/c1c[nH]c2ccccc12,-6.73% (inactive),–
Clc1ccc(CSc2nnc(/C=C/c3ccccc3)o2)c(Cl)c1,-24.9% (inactive),–
CCCCCCOC(=O)NCC(O)c1ccccc1 (centres undefined),-19.8% (inactive),–
O=C(c1ccc2c(c1)OCO2)N1CCOCC1,–,14.1 µM (active)

Compound,"activity change, negative = inhibition",Potency
Cc1[nH]c2ccccc2c1/C=N\NC(=O)Cn1nnc(-c2ccccc2)n1,-7.96% (inactive),–
O=C(NNC(=S)Nc1ccc(Br)cc1Cl)c1ccco1,-15.2% (inactive),–
N#CC1=C(SCc2ccc(C#N)cc2)N=C(N)C(c2nc(-c3ccccc3)cs2)C12CCCCC2 (centres undefined),-15.3% (inactive),–
Cc1ccc(-c2cn3cc([N+](=O)[O-])ccc3n2)cc1,-11.8% (inactive),–
CNS(=O)(=O)c1ccc(N2CCCC2=O)c([N+](=O)[O-])c1,-12.5% (inactive),–
CC(=O)NNC1=Nc2ccccc2N(C)C(C)C1 (centres undefined),0.367% (inactive),–
CCOC(=O)C1=C(C)NC(=O)N(C(C)=O)C1c1ccc(Cl)cc1 (centres undefined),0.0111% (inactive),–
O=[N+]([O-])c1cccc(S(=O)(=O)N2CCCCCC2)c1,-12% (inactive),–
O=C1c2ccccc2C(O)N1Cc1ccccc1 (centres undefined),-28.7% (inactive),–
COc1ccc2c(c1)CCc1c(C(=O)Nc3c(C)n(C)n(-c4ccccc4)c3=O)noc1-2,-26.2% (inactive),–
CCn1cc(/C=C2/SC(=S)NC2=O)c(C)n1,–,17.8 µM (active)
CCOc1ccc2nc(NC(=O)c3cc([N+](=O)[O-])ccc3N3CCOCC3)sc2c1,-5.12% (inactive),–
COCCNC(=O)COc1ccccc1C,-18.6% (inactive),–
COc1ccc(C2CC(=O)n3c(nc4ccccc43)S2)cc1OC (centres undefined),-12.6% (inactive),–
COc1ccccc1-n1cnc2cc(C(=O)NCC3CCCO3)ccc21 (centres undefined),–,12.6 µM (active)
O=C(c1ccc(S(=O)(=O)c2ccccc2)cc1)N1CCCCCC1,–,17.8 µM (active)
CCn1ncc(CNC(=O)C2(C)CC2(Br)Br)c1C (centres undefined),–,14.1 µM (active)
CNC(=O)c1csc(-c2ccccc2)n1,-8.99% (inactive),–
CCCNC(=O)c1ccc(Cl)c(Cl)c1,-21.6% (inactive),–
Cn1c(-c2ccc(F)cc2)cnc1SCC(=O)NCc1ccco1,–,31.6 µM (active)
C/C(=C\C(=O)c1ccc(Br)cc1)N1CCCCC1,-21.6% (inactive),–
N#Cc1ccccc1NC(=O)COc1c(Br)cc(Br)c2cccnc12,-10% (inactive),–

# From PubChem BioAssay AID894 (National Center for Advancing Translational Sciences (NCATS), 2007)
